Experimental data reported in PubChem BioAssay (NCI).
“And” between values parts separate entries of the source, which are not always exact repeats. Equal entries are not always repeated. The panel holds about 83,000 compounds, 20% with a hit somewhere; the sample as a whole holds those more often.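 Step 1: grow cells in 96-well plates. Step 2: add test compound at a single concentration. Step 3: incubate 48 h. Step 4: record percent growth.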 The source made the active and inactive calls. Where a SMILES comes first, the peptide text is derived from it.

What follows are compounds tested on A549/ATCC NSCLC (assay: NCI-60 one-dose screen, 48 h (100 = growth as untreated, 0 = no growth, -100 = all killed)). Details: 10 µM unless noted.
Procedure: Growth inhibition of the A549/ATCC human Non-Small Cell Lung tumor cell line is measured as a screen for anti-cancer activity. Cells are grown in 96 well plates and exposed to the test compound for 48 hours. Compounds are tested at a single concentration, which is 10^-5 M for most compounds. The reported endpoint is percent growth (GI% or GIPRCNT), where numbers from 0 - 100% represent growth inhibition, and numbers from -100% - 0 represent cell death. For example, a value of 40 represents 60% growth inhibition. A value of 0 means no net growth occurred over the course of the experiment. A value of -40 indicates 40% of cells at the beginning of the experiment died by the end of the experiment. A value of -100 means all cells are dead at the end of the experiment.
NCI-60 Human Tumor Cell Lines Screen was performed using the standard one-dose NCI protocol, which is described in more detail at https://dtp.cancer.gov/discovery_development/nci-60/default.htm.
Compounds with GIPRCNT values below 10 were considered active. Activity score was based on GIPRCNT using the following formula: […]
Score is 0 for GIPRCNT values of 100 or above, 50 for GIPRCNT values of 0, and 100 for GIPRCNT values of -100.

SMILES | growth
CCCCOc1ccc(Nc2cc(Cl)ccc2C(=O)O)cn1 | 96.5% (inactive) and 98.1% (inactive)
Cc1ccc(S(=O)(=O)c2ccccc2)cc1 | 41.7% (inactive)
N#CC(C#N)N=Nc1ccc(Cl)cc1 | 105% (inactive)
CN(C)CC1CCCCCC(CN(C)C)C1=O (stereo not given) | 106% (inactive)
ClCCOCCOc1ccc(C2CCCCC2)cc1 | 86.6% (inactive)
CCCCCCCCCCNC(=O)CI | 95.1% (inactive)
O=CN1CCCCC1 | 122% (inactive)
CCCCOC(=O)/C=C\C(=O)NC(N)=O | 95.8% (inactive)
CC[C@H](CC[C@@H](C)[C@H]1CC[C@H]2[C@@H]3CC=C4C[C@@H](O)CC[C@]4(C)[C@H]3CC[C@]12C)C(C)C | 102% (inactive)
c1ccc(CNCCNCc2ccccc2)cc1 | 101% (inactive)
Oc1ccc(Cc2ccccc2Cl)c(O)c1 | 98.8% (inactive)
Cn1cnc([N+](=O)[O-])c1Sc1ncn[nH]1 | 99.4% (inactive)
NC(Cc1ccccc1)C(=O)NC(Cc1ccccc1)C(=O)O (stereo not drawn) (H-Phe-Phe-OH; configuration not given here) | 90.2% (inactive) and 101% (inactive)
Cc1cc(-c2cc(C)c(O)c(C)c2)cc(C)c1O | 90.2% (inactive)
O=c1n(CC2CO2)c(=O)n(CC2CO2)c(=O)n1CC1CO1 (stereo not given) | 44.3% (inactive)
Brc1ccc(SSc2ccc(Br)cc2)cc1 | 66.7% (inactive)
CC1CCC2(OC1)OC1CC3C4CC=C5CC(O)CCC5(C)C4CCC3(C)C1C2C (stereo not given) | 27.3% (inactive)
c1ccc(-c2nc3ccccc3s2)cc1 | 105% (inactive)
O=C1c2c(O)ccc(O)c2C(=O)c2c(NCCNCCO)ccc(NCCNCCO)c21 | -51.4% (active) and -77.6% (active)
CC(=O)Nc1ccc(S(N)(=O)=O)cc1 | 96% (inactive) and 103% (inactive)

SMILES | growth
Cc1cc(-c2ccc(N=Nc3ccc4c(S(=O)(=O)O)cc(S(=O)(=O)O)c(N)c4c3O)c(C)c2)ccc1N=Nc1ccc2c(S(=O)(=O)O)cc(S(=O)(=O)O)c(N)c2c1O | 92.7% (inactive)
COc1cc(C(O)C2C(=O)OCC2C2(c3ccc4c(c3)OCO4)SCCCS2)cc(OC)c1OC (stereo not given) | 97.1% (inactive)
O=C1C=C(Nc2ccccc2)c2ccccc2C1=O | 6.95% (active) and 93.7% (inactive)
Nc1ncnc2c1ncn2C1OC(COP(=O)(O)O)C(O)C1O (stereo not given) | 114% (inactive)
COc1ccc2cc1Oc1ccc(cc1)C[C@H]1c3cc(c(OC)cc3CCN1C)Oc1c(OC)c(OC)cc3c1[C@H](C2)N(C)CC3 | 39.6% (inactive)
Cl | 103% (inactive)
CC(=O)OC(C)C(=O)NCC(C)O (stereo not given) | 108% (inactive)
CCc1cc(C)cc(O)c1 | 108% (inactive)
O=C1OC(C(O)C(O)CO)C(O)=C1O (stereo not given) | 104% (inactive) and 74.9% (inactive)
OCC1OC(O)C(O)C(O)C1O (stereo not given) | 108% (inactive)
c1ccc2c(c1)OC1OC2Oc2ccccc21 | 96.9% (inactive)
Nc1ccc2c(O)cc(S(=O)(=O)O)cc2c1 | 105% (inactive) and 92.1% (inactive)
NC1CCC(C(=O)O)CC1 (stereo not given) | 107% (inactive) and 108% (inactive)
CCCCCCCCCCCCCCCCC(C(=O)O)C(O)(CC(=O)O)C(=O)O (stereo not given) | 106% (inactive) and 12.6% (inactive)
OCCN1CCCCCCC1 | 99% (inactive)
O=C(CO)C(O)C(O)C(O)C(O)CO (stereo not given) | 97.5% (inactive) and 96.1% (inactive)
NN1CCOC(c2ccccc2)C1 (stereo not given) | 104% (inactive)
O=C1CSC2=NCCN12 | 92.9% (inactive) and 113% (inactive)
O=[N+]([O-])c1cccc(SSc2cccc([N+](=O)[O-])c2)c1 | 100% (inactive)
CCN(CCNS(C)(=O)=O)c1ccc(N)c(C)c1 | 109% (inactive)
